# Results from PubChem BioAssay.
# Values joined by “and” are separate entries in the source; they are usually repeats but may differ in a detail not shown here. Equal entries are not always repeated. Active and inactive are the calls of the source.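 How the source made its calls, unless noted: active means thallium flux through the channel raised or lowered by more than 3 SD from vehicle-only wells, actives on both sides; inactive means the rest.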
# Assays:
# [1] = blockers of polyQ-driven CASP3 activation – cell-based (AID 1583); conditions: polyglutamine-induced caspase-3 activation, cell assay; stronger effect = higher value;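 tested at 10 µM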
# [2] = yeast 75Q aggregation reduction – 75Q-TubU reporter (AID 1593); conditions: Yeast 75Q polyglutamine aggregation reporter
# [3] = blockers of cytochrome c efflux from mitochondria – biochemical, purified mitochondria (AID 1603); conditions: stronger effect = lower value;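 further: mouse liver mitochondria challenged with calcium chloride; signal normalized to the plate average as 100%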
# [4] = polyglutamine aggregate formation blockers (AID 1604); conditions: polyglutamine-induced protein aggregation inhibition assay; stronger effect = higher value; tested at 2.5 µM
# [5] = glutamate transport activators, MN-1 cells, MN-1 cell line (AID 1612); conditions: MN-1 motor neuron cells, stronger effect = higher value;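 further: tested at 1 µM final; 0% = mean of DMSO vehicle wells on each plate; positive means more glutamate uptake than control and negative means less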
# [6] = signal quenchers or enhancers, Cy5 substrate/SSB – biochemical, NIH Clinical Collection, E. coli SSB, artefact control for HCV NS3 helicase inhibitor project (AID 743268; call rule not given here); conditions: Cy5-oligo bound E. coli SSB, fluorescence interference
# [7] = system: Hepatitis C virus NS3 helicase; assay: blockers of NS3h binding to DNA – biochemical, fluorescence polarization, NIH Clinical Collection, primary screen (AID 743270; call rule not given here); conditions: NS3 helicase binding to Cy5-dT15 DNA, stronger effect = higher value, concentration not given here
# [8] = biological target: Single-stranded DNA-binding protein (Escherichia coli (strain K12)) (UniProt P0AGE0); assay: SSB-ssDNA binding inhibitors – biochemical, fluorescence polarization, NIH Clinical Collection, counter-screen for HCV NS3 helicase inhibitor project (AID 743271; in the data active means inhibition above about 28%); conditions: E. coli SSB-DNA binding, stronger effect = higher value, concentration not given here
# [9] = compounds distorting NS3 helicase fluorescence signal – biochemical, NIH Clinical Collection, artefact control for HCV NS3 helicase inhibitor project (AID 743272; call rule not given here;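 further: HCV NS3 helicase with a Cy5 labelled single stranded DNA probe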); conditions: fluorescence interference counterscreen, HCV NS3 helicase assay; stronger effect = lower value
# [10] = galactose survival enhancers in mitochondrial complex I cybrids – cell-based, galactose medium, ATP luminescence, primary screen (AID 1645843;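 active means z-score of at least 1.8 in each of two replicates, scored against plate mean and spread of sample wells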;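 further: positive z means more ATP and so rescue of galactose-driven cybrid death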); conditions: complex I mutant cybrid cells, 72 h, stronger effect = higher value
# F380Y/beta4 = assay: BK channel mutant inhibitors and activators – cell-based, U2OS BacMam, thallium flux, beta subunits, selectivity assay, profiling panel (AID 1259406); conditions: U2OS BacMam BK variants, at 30 µM;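 further: initial slope of Thallos dye fluorescence rise after thallium is added; log ratio against the mean of 0.3% DMSO vehicle wells on the same plate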
# [11] = biological target: Calcium-activated potassium channel subunit alpha-1 (Homo sapiens) + Leucine-rich repeat-containing protein 26 (Homo sapiens) (UniProt Q12791+Q2I0M4); assay: as above; conditions: U2OS BacMam BK variants, F380Y/Slo1WT/gamma1, at 30 µM
# R275C = assay: as above; conditions: U2OS BacMam BK variants, at 30 µM
# R275C/beta1 = assay: as above; conditions: U2OS BacMam BK variants, at 30 µM
# R275C/beta2Delta = assay: as above; conditions: U2OS BacMam BK variants, at 30 µM
# R275C/beta4 = assay: as above; conditions: U2OS BacMam BK variants, at 30 µM
# R275C/Slo1WT/beta2 = assay: as above; conditions: U2OS BacMam BK variants, at 30 µM
# Sequence of Calcium-activated potassium channel subunit alpha-1 (Homo sapiens) + Leucine-rich repeat-containing protein 26 (Homo sapiens) (Q2I0M4 whole entry, looked up, one chain of several): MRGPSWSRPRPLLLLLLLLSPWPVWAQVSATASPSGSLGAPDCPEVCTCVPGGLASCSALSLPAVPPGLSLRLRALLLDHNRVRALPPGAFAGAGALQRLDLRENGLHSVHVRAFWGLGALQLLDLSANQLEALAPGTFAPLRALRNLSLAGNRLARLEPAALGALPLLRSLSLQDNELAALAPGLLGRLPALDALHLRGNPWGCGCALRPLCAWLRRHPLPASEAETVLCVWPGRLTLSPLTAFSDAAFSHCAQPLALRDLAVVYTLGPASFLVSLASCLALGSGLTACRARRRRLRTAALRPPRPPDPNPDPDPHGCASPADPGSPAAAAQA
SMILES,inhibition [1] [%],score [2],cytochrome c release ratio [3],inhibition of aggregation [4] [%],glutamate uptake change [5] [%],fluorescence ratio [6],inhibition [7],inhibition [8],fluorescence ratio [9],z-score [10],log fold change Tl+ flux (F380Y/beta4),log fold change Tl+ flux [11],log fold change Tl+ flux (R275C),log fold change Tl+ flux (R275C/beta1),log fold change Tl+ flux (R275C/beta2Delta),log fold change Tl+ flux (R275C/beta4),log fold change Tl+ flux (R275C/Slo1WT/beta2)
CCc1cccc2c3c([nH]c12)C(CC)(CC(=O)O)OCC3 (centres undefined),10.4,1.08,0.88,57.6,-3.42,1.05 (inactive),4.09% (inactive),-2% (inactive),1.02 (inactive),0.63 (inactive) and -0.035 (inactive),-0.00239 (inactive),0.00932 (inactive),0.0181 (inactive),0.127 (active),0.0673 (inactive),0.0823 (inactive),0.0472 (inactive)
CCc1nc(N)nc(N)c1-c1ccc(Cl)cc1,-13.9,1.35,1.05,85.8,14.1,0.95 (inactive),-1.36% (inactive),1.81% (inactive),0.94 (inactive),0.72 (inactive),-0.0112 (inactive),-0.0172 (inactive),-0.00785 (inactive),-0.00379 (inactive),0.00565 (inactive),-0.00455 (inactive),-0.0705 (inactive)
CN(C)CCc1c[nH]c2ccc(C[C@H]3COC(=O)N3)cc12,–,–,–,–,–,1.02 (inactive),-2.84% (inactive),-4.33% (inactive),1 (inactive),–,0.0115 (inactive),0.0131 (inactive),-0.02 (inactive),0.0275 (inactive),-0.0113 (inactive),0.00246 (inactive),0.0342 (inactive)
CC(C)(C)NCC(O)COc1cccc2c1C[C@H](O)[C@H](O)C2 (some centres undefined),27.5,1.45,0.46,78.2,-4.44,0.99 (inactive),-1.36% (inactive),0.29% (inactive),0.9 (inactive),0.01 (inactive),0.0116 (inactive),0.00167 (inactive),-0.00576 (inactive),-0.0239 (inactive),0.0276 (inactive),-0.0328 (inactive),0.00485 (inactive)
Cc1onc(-c2c(Cl)cccc2Cl)c1C(=O)N[C@@H]1C(=O)N2[C@@H]1SC(C)(C)[C@@H]2C(=O)O,12.4,1.26,1.34,56.3,-10.2,0.97 (inactive),-2.27% (inactive),-0.48% (inactive),1.03 (inactive),0.54 (inactive),0.00974 (inactive),0.0705 (inactive),-0.0255 (inactive),4.8e-05 (inactive),0.00693 (inactive),-0.0254 (inactive),-0.0106 (inactive)
